Calls of active or inactive are those of the source.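 How the source made its calls, unless noted: active means compound raises insulin release from rat beta cells at 5 mM glucose, no numeric limit stated; inactive means the rest.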
What was measured:
[1] = Wnt pathway potentiators raising nuclear beta-catenin – imaging, WNT3A-conditioned medium, mouse C2C12, NPC library, primary screen (AID 1117326; in the data active means nuclear beta-catenin stimulation mostly above about 4.2%, no sharp cut-off; inactive means mostly below about 10%; further: reference of the scale not given here); conditions: stronger effect = higher value
[2] = stimulators of insulin release from INS-1E, primary screen, cell-based, 5 mM glucose, NPC library (AID 1117329); conditions: rat INS-1E insulin secretion, at 10 µM, stronger effect = higher value; further: reference of the scale not given here
[3] = growth inhibition of GSK3B-pretreated HCT116 cells – cell-based, CellTiter-Glo, 0.2 to 20 µM (AID 1117336;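 active means compounds lowering colon cancer cell viability after pretreatment blocking the GSK3B kinase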); conditions: HCT116 viability after GSK3B inhibitor, at 20 µM, stronger effect = higher value
[4] = inhibition of endothelial tube formation, primary screen, imaging, VEGF stimulated, CD31 staining, tube area, NPC library (AID 1117340;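 active means compound that reduces growth-factor-driven endothelial tube area in a mixed cell culture, no cutoff stated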); conditions: VEGF-stimulated ADSC/ECFC co-culture, at 10 µM, stronger effect = higher value
[5] = GLP1 release stimulators, primary, NCI-H716, NPC library (AID 1117341;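 active means compound raises GLP1 secretion from the human gut endocrine cells, with no numeric limit stated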; further: reference of the scale not given here); conditions: NCI-H716 cells, at 10 µM, stronger effect = higher value
[6] = HCT116 colon cancer cell growth inhibition, primary screen, CellTiter-Glo luminescence, NPC library (AID 1117342;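 active means compounds that lower survival of HCT116 colon cancer cells in the luminescence readout, no numeric limit stated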); conditions: at 20 µM (top of the series)
[7] = reduced SW480 viability measured with CellTiter-Glo, NPC library, primary (AID 1117343;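 active means compounds that lower viability of the colon cancer cells in the luminescence readout, with no numeric limit stated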); conditions: CellTiter-Glo luminescence; at 20 µM (top of the series)
[8] = NPC library primary testing for decreased DLD-1 cell viability via CellTiter-Glo (AID 1117346;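 active means compounds that lower survival of DLD-1 colon cancer cells in the luminescence readout, no cutoff given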); conditions: DLD-1 viability, CellTiter-Glo luminescence; at 20 µM (top of the series)

Row | Compound | nuclear beta-catenin stimulation ([1]; at 10 µM) | nuclear beta-catenin stimulation ([1]; stimulation, at 2 µM) [%] | insulin secretion stimulation [2] | viability decrease [3] | tube area decrease [4] | GLP1 secretion stimulation [5] | inhibition of viability [6] | viability decrease (inhibition) [7] | viability decrease (inhibition) [8]
1 | CCCCCCCCOc1ccc(C(=O)c2ccccc2)c(O)c1 | 1% (inactive) | 0.6 | -2.1% (inactive) | -6.85% (inactive) | -7.2% (inactive) | 0.4% (inactive) | -7.5% (inactive) | -0.5% (inactive) | 6.1% (inactive)
2 | COc1ccc([C@@H]2CC(=O)c3c(O)cc(O[C@@H]4O[C@H](CO[C@@H]5O[C@@H](C)[C@H](O)[C@@H](O)[C@@H]5O)[C@@H](O)[C@H](O)[C@@H]4O)cc3O2)cc1O | 1.6% (inactive) | 2.4 | -0.9% (inactive) | -10.2% (inactive) | -4.7% (inactive) | -1% (inactive) | -1.6% (inactive) | -2.4% (inactive) | 41.4% (inactive)
3 | NS(=O)(=O)c1cc(C(=O)NN2C[C@H]3[C@H]4CCC(C4)[C@H]3C2)ccc1Cl | -1.3% (inactive) | 2.2 | -3.6% (inactive) | -4.2% (inactive) | -14.3% (inactive) | -0.6% (inactive) | 10.3% (inactive) | -2.9% (inactive) | -6.4% (inactive)
4 | CCCCCCCCCCCCCCCC(=O)OCC(COC(=O)CCCCCCCCCCCCCCC)OC(=O)CCCCCCCCCCCCCCC | -0.4% (inactive) | -0.6 | 2.5% (inactive) | -7.6% (inactive) | -17.9% (inactive) | -5.4% (inactive) | -1.3% (inactive) | 2.7% (inactive) | -6.5% (inactive)
5 | O=C(O)Cn1c(=O)n(Cc2ccc(Br)cc2F)c(=O)c2ccc(Cl)cc21 | 1.1% (inactive) | -0.9 | 2.4% (inactive) | 4.6% (inactive) | 21.7% (inactive) | -1.6% (inactive) | 5% (inactive) | -2.1% (inactive) | -18.7% (inactive)
6 | CC(O)CCCCn1c(=O)c2c(ncn2C)n(C)c1=O (stereo not drawn) | -0.6% (inactive) | 3.3 | 3.75% (inactive) | 15.3% (inactive) | -9.4% (inactive) | -3.4% (inactive) | 0.8% (inactive) | 3.8% (inactive) | 6.4% (inactive)
7 | CCCCCCCCCCCCCCNCCO | 10.8% (inactive) | 10.6 | -1.5% (inactive) | 62.8% (active) | 103% (active) | 34.8% (active) | 32.6% (inactive) | 121% (active) | 103% (active)
8 | COc1ccc2cc(Br)ccc2c1 | -0.6% (inactive) | -0.3 | 0.9% (inactive) | -1.1% (inactive) | 3.3% (inactive) | -5% (inactive) | -2.2% (inactive) | -5.1% (inactive) | -6% (inactive)
9 | CC(=O)N1CCN(c2ccc(O)cc2)CC1 | 1.7% (inactive) | -1.5 | -0.1% (inactive) | 73.5% (active) | -25.3% (inactive) | 3.8% (inactive) | 38.5% (inactive) | 101% (active) | 34.4% (inactive)
10 | CCOC(=O)c1ccc(OCCN2C[C@H](O)[C@@H](O)[C@H](O)[C@H]2CO)cc1 | 1.7% (inactive) | 0.9 | 0.1% (inactive) | -17.2% (inactive) | 10.1% (inactive) | -1% (inactive) | -40.4% (inactive) | -62.9% (inactive) | -12.5% (inactive)
11 | CC(=O)N/N=C/c1ccc([N+](=O)[O-])o1 | 9.9% (inactive) | -0.2 | -3.3% (inactive) | 16.4% (inactive) | 20.9% (inactive) | 5.7% (inactive) | 9% (inactive) | 104% (active) | 80.5% (active)
12 | CN1C(CSCC(F)(F)F)Nc2cc(Cl)c(S(N)(=O)=O)cc2S1(=O)=O (stereo not drawn) | -0.4% (inactive) | -1.1 | 6.7% (inactive) | -2.8% (inactive) | -10.7% (inactive) | 1.3% (inactive) | 30.1% (inactive) | -4.4% (inactive) | -7.1% (inactive)
13 | CCC(C(=O)OCCN1CCOC(c2ccccc2)C1C)c1ccccc1 (stereo not drawn) | 1% (inactive) | 1.6 | 1.7% (inactive) | -40.8% (inactive) | 3.7% (inactive) | 5.9% (inactive) | 15.8% (inactive) | -0.4% (inactive) | 22.2% (inactive)
14 | O=C(Nc1ccc(Br)cc1)c1cc(Br)c(Br)s1 | 24.1% (inactive) | -0.1 | 3.5% (inactive) | 99.8% (active) | 108% (active) | -2% (inactive) | 99.7% (active) | 102% (active) | 102% (active)
15 | N[C@@H](CSSC[C@H](N)C(=O)O)C(=O)O | 1.1% (inactive) | 3.2 | -2.2% (inactive) | 0.8% (inactive) | -4% (inactive) | 3.6% (inactive) | -21.6% (inactive) | 38.7% (inactive) | 8.45% (inactive)
16 | CCCCC(CC)CNC(=O)CC(C)OC(=O)CCC(=O)O (stereo not drawn) | -1.8% (inactive) | -0.8 | 4% (inactive) | -11.7% (inactive) | 0.6% (inactive) | -1% (inactive) | 4.5% (inactive) | 4.5% (inactive) | -7.8% (inactive)
17 | Cc1ccc2ccc(Cl)cc2n1 | -0.9% (inactive) | -2.1 | 1.25% (inactive) | -1.7% (inactive) | -2.2% (inactive) | -2.9% (inactive) | 2.4% (inactive) | 1.2% (inactive) | -3.7% (inactive)
18 | CS(=O)(=O)c1ccc(-c2cn3ccccc3n2)cc1 | -2% (inactive) | -0.4 | 0.9% (inactive) | 18.1% (inactive) | -6.3% (inactive) | -2.6% (inactive) | 14.5% (inactive) | 22.6% (inactive) | 13.5% (inactive)
19 | CCCCCOc1ccccc1/C(=C\SC)n1ccnc1 | 0.8% (inactive) | -0.3 | 3.4% (inactive) | -71.1% (inactive) | 30.4% (inactive) | 3.8% (inactive) | 61.1% (active) | 79.6% (active) | 99.5% (active)
20 | CN1CCN(CCC(=O)N2c3ccccc3Sc3ccc(C(F)(F)F)cc32)CC1 | 2.3% (inactive) | 2.1 | 16.1% (inactive) | 72.7% (active) | 19.7% (inactive) | 11.5% (inactive) | 60% (active) | 117% (active) | 57.8% (active)
21 | CCOC(=O)[C@H](CCc1ccccc1)N[C@H]1CCCN2CCC[C@@H](C(=O)O)N2C1=O | -0.5% (inactive) | 0.8 | -0.4% (inactive) | -16.7% (inactive) | -6.5% (inactive) | 4.4% (inactive) | 4.2% (inactive) | 4.5% (active) | -2.1% (inactive)
22 | O=C(NN1CCCC1)NS(=O)(=O)c1ccc(Cl)cc1 | -0.5% (inactive) | -0.1 | 33.9% (active) | -3.1% (inactive) | 7% (inactive) | -1.1% (inactive) | 14.2% (inactive) | 0% (inactive) | -2.8% (inactive)
23 | COC(=O)c1ccccc1C(=O)c1ccc(OCCN2CCCCC2)cc1 | 0.4% (inactive) | 0.7 | 0.95% (inactive) | 26.9% (inactive) | -5.8% (inactive) | 3.5% (inactive) | 39.7% (inactive) | 15.8% (inactive) | 39.7% (inactive)
24 | CCCCCCn1c(=O)c2c(ncn2C)n(C)c1=O | -0.5% (inactive) | -2 | 1.5% (inactive) | 1.6% (inactive) | 10.5% (inactive) | 1.6% (inactive) | 6.2% (inactive) | 15% (inactive) | -3.4% (inactive)
25 | O=C(CN1CCNCC1)NC1CCCCC1 | -0.7% (inactive) | 0.3 | 5% (inactive) | -3.9% (inactive) | 13.7% (inactive) | 1% (inactive) | 7.2% (inactive) | 16.3% (inactive) | 4.5% (active)
26 | Cc1cc(OCCOCC[N+](C)(C)Cc2ccccc2)ccc1C(C)(C)CC(C)(C)C | 3% (inactive) | 6.8 | 0.6% (inactive) | 101% (active) | 107% (active) | 98.1% (active) | 102% (active) | 141% (active) | 103% (active)
27 | COC(=O)c1cccnc1 | 1% (inactive) | 1.1 | -1.6% (inactive) | -2.7% (inactive) | -14.2% (inactive) | 1.1% (inactive) | -7.2% (inactive) | 17.2% (inactive) | 1.25% (inactive)

From PubChem BioAssay
